Assay results taken from PubChem BioAssay (Tox21).
Results filed as inconclusive are left out. Calls of active or inactive are those of the source. Unless noted, the call rests on the fitted dose curve; in most records, active means well fitted curve in the direction sought with a large enough effect in the repeat runs; inconclusive means weak or mixed curves; inactive means no such curve, though single readings can be large; an effect the other way counts as inactive or inconclusive. Positions of bridges follow the written chain, without caps; N, C: chain ends. Non-standard residues stand in square brackets, D forms with d. Residues, ends and D or L forms follow the SMILES beside them. *: point of attachment. X2 = CC[C@H](C)CCCCC(=O)*; Dab = NCC[C@H](N)C(=O)O

Legend:
[1] = qHTS assay to identify small molecule antagonists of the thyroid receptor (TR) signaling pathway - cell viability counter screen (AID 743064); further: nearly all actives have a fitted effect of over 50% in size
Summary of the method: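 Same-well viability check: GH3.TRE-Luc cells stimulated with 1 nM T3 alongside test compound for 23.5 h, followed by CellTiter-Fluor fluorescence.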

[2] = qHTS assay to identify small molecule antagonists of the thyroid receptor (TR) signaling pathway (AID 743065); further: nearly all actives have a fitted effect of over 55% in size
Summary of the method: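 Antagonism measured as loss of luciferase signal in GH3 cells stably carrying a TRE-luciferase reporter, co-treated with compound and T3 (1 nM final) for 23.5 h at 37 C. Viability was read in the same well by CellTiter-Fluor.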

[3] = system: thyroid hormone receptor (rat, GH3 cells); experiment: qHTS assay to identify small molecule agonists of the thyroid receptor (TR) signaling pathway (AID 743066; calls by dose curve)
[4] = target: Estrogen receptor (Homo sapiens) (UniProt P03372); experiment: qHTS assay to identify small molecule antagonists of the estrogen receptor alpha (ER-alpha) signaling pathway (AID 743069; active means well fitted curve in the direction sought with a large enough effect in the signal ratio in the repeat runs, not every such curve was filed as active; the % refers to the signal ratio)
Sequence of Estrogen receptor (Homo sapiens) (P03372 whole entry, looked up): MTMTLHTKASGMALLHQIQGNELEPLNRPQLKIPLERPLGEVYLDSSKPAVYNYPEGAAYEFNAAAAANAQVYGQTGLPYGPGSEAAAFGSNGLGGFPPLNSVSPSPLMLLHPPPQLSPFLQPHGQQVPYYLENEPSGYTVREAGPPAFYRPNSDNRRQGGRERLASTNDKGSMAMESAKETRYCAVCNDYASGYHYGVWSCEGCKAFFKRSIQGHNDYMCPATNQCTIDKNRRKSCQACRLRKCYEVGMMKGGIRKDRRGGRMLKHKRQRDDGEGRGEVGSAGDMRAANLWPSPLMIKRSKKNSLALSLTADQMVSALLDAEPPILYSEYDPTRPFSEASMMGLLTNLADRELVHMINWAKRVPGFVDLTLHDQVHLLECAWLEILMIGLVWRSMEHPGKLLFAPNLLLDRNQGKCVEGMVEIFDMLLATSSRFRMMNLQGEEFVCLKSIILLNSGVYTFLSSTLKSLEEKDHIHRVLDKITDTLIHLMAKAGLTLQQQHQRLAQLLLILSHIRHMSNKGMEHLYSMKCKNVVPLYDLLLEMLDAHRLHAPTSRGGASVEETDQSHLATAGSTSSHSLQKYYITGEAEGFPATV
Summary of the method: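 Fluorescence intensity from a beta-lactamase FRET substrate served as the read-out. Cells: HEK293 with stably integrated ER-alpha-UAS-bla reporter. Agonist 17beta-estradiol was co-added with compounds; incubation 18 hr at 37C, substrate 2 hr at room temperature.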

[5] = qHTS assay to identify small molecule antagonists of the estrogen receptor alpha (ER-alpha) signaling pathway - cell viability counter screen (AID 743074; calls by dose curve; further: nearly all actives have a fitted effect of over 45% in size)
[6] = target: Estrogen receptor (Homo sapiens) (UniProt P03372); experiment: qHTS assay to identify small molecule agonists of the estrogen receptor alpha (ER-alpha) signaling pathway (AID 743075; calls by dose curve; further: potency means the concentration at half of the fitted maximal effect)
[7] = target: Estrogen receptor (Homo sapiens) (UniProt P03372); experiment: qHTS assay to identify small molecule agonists of the estrogen receptor alpha (ER-alpha) signaling pathway using the BG1 cell line (AID 743079); conditions: BG1Luc4E2 cells, ERE-luciferase agonist, 22 h; activation: at 70.3 µM (top of the series); further: nearly all actives have a fitted effect of over 20% in size; further: potency means the concentration at half of the fitted maximal effect
[8] = qHTS assay to identify small molecule antagonists of the estrogen receptor alpha (ER-alpha) signaling pathway using the BG1 cell line (AID 743080; calls by dose curve;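 further: BG1 cells stimulated with 17beta-estradiol alongside compound; nearly all actives have a fitted effect of over 25% in size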)
Summary of the method: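 Quantitative HTS on the Tox21 10K library: BG1 cells with endogenous ER-alpha and ERE-luciferase reporter, 17beta-estradiol stimulation, 21.5 h compound exposure, luminescence endpoint with parallel fluorescence cytotoxicity counter-read.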

[9] = qHTS assay to identify small molecule antagonists of the estrogen receptor alpha (ER-alpha) signaling pathway using the BG1 cell line - cell viability counter screen (AID 743081);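 further: compound given together with 17beta-estradiol as the ER stimulus; nearly all actives have a fitted effect of over 45% in size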
Aromatase (Homo sapiens) = Aromatase (Homo sapiens) (UniProt P11511); experiment: qHTS assay to identify aromatase inhibitors (AID 743083); further: nearly all actives have a fitted effect of over 55% in size
Sequence of Aromatase (Homo sapiens) (P11511 whole entry, looked up): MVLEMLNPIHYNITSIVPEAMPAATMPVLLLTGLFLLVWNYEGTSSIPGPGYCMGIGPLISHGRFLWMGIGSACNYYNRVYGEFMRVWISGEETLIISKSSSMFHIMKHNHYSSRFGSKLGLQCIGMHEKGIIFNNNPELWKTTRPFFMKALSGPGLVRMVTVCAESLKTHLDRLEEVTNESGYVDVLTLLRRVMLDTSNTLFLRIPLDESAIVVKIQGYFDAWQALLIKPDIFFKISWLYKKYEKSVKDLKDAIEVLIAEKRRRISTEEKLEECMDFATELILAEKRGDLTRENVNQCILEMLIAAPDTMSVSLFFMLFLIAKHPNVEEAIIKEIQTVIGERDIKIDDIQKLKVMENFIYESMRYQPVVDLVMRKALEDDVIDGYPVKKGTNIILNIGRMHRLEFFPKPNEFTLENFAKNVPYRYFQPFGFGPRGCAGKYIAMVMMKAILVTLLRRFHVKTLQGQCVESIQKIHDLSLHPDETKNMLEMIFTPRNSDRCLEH

Measured: Potency

O=C(O)CC/C=C\CC[C@@H]1[C@@H](N2CCCCC2)[C@@H](O)C[C@@H]1OCc1ccc(-c2ccccc2)cc1
inactive: all assays above

O=C(Nc1ccc(O)cc1)c1ccccc1O
active: [7] 13.3 µM
not listed: [8]
inactive: all other assays above

CC[C@H](C)CCCCC(=O)N[C@@H](CCN)C(=O)N[C@H](C(=O)N[C@@H](CCN)C(=O)N[C@H]1CCNC(=O)[C@@H]([C@H](C)O)NC(=O)[C@H](CCN)NC(=O)[C@H](CCN)NC(=O)[C@H](CC(C)C)NC(=O)[C@@H](CC(C)C)NC(=O)[C@H](CCN)NC1=O)[C@@H](C)O (X2-[Dab]T[Dab][Dab][Dab][dL]L[Dab][Dab][dT]; lactam 4-C)
inactive: all assays above

CC(C)CN(C[C@@H](OP(=O)(O)O)[C@H](Cc1ccccc1)NC(=O)O[C@H]1CCOC1)S(=O)(=O)c1ccc(N)cc1
inactive: all assays above

CCCc1ccc(C(=O)O)cc1
inactive: all assays above

CC(C)[C@H](N)C(=O)OCC(CO)OCn1cnc2c(=O)[nH]c(N)nc21 (some centres undefined)
inactive: all assays above

NC(N)=NCC1COc2ccccc2O1 (centres undefined)
not listed: [9]
inactive: all other assays above

O=C(c1cc2ccccc2o1)N1CCN(Cc2ccccc2)CC1
not listed: [8]
inactive: all other assays above

CCN(CC)CCOc1ccc2nc(N(C)C)sc2c1
active: [7] 26.6 µM
not listed: [8]
inactive: all other assays above

CCOC(=O)Cc1cccc(-c2cc(CCCCCCc3ccc(O[C@H]4O[C@H](COC(C)=O)[C@@H](OC(C)=O)[C@H](OC(C)=O)[C@@H]4OC(C)=O)c(-c4cccc(CC(=O)OCC)c4)c3)ccc2O[C@H]2O[C@H](COC(C)=O)[C@@H](OC(C)=O)[C@H](OC(C)=O)[C@@H]2OC(C)=O)c1
not listed: [9]
inactive: all other assays above

NCCCC[C@H](NC(=O)[C@@H]1CCCN1C(=O)[C@@H]1CSSC[C@H](N)C(=O)N[C@@H](Cc2ccccc2)C(=O)N[C@@H](Cc2ccccc2)C(=O)N[C@@H](CCC(N)=O)C(=O)N[C@@H](CC(N)=O)C(=O)N1)C(=O)NCC(N)=O
not listed: [9]
inactive: all other assays above

NC(=O)Oc1ccc(Cc2ccccc2)cc1
active: [6] 26.8 µM [activator] | [7] 21.1 µM
not listed: [8]
inactive: all other assays above

CC1(O)CCC(C(C)(C)O)CC1 (centres undefined)
inactive: all assays above

OC(CN1CCCCC1)c1cc(-c2ccccc2)on1 (centres undefined)
active: [7] 23.7 µM
not listed: [8]
inactive: all other assays above

CC#CCC(C)[C@H](O)/C=C/[C@@H]1[C@H]2C/C(=C/CCCC(=O)O)C[C@H]2C[C@H]1O (some centres undefined)
active: [7] 29.8 µM
not listed: [9]
inactive: all other assays above

NCCCNCCCCNC(=O)C(O)NC(=O)CCCCCCN=C(N)N (centres undefined)
not listed: [9]
inactive: all other assays above

CCC(=O)NS(=O)(=O)c1ccc(-c2c(-c3ccccc3)noc2C)cc1
not listed: [9]
inactive: all other assays above

O=C(O)CCC/C=C\C[C@@H]1[C@@H](/C=C/[C@@H](O)COc2cccc(Cl)c2)[C@H](O)C[C@@H]1O
not listed: [8]
inactive: all other assays above

COc1ccc2cc([C@H](C)CO)ccc2c1
active: [7] 33.5 µM
not listed: [8]
inactive: all other assays above

CO/N=C(\C(=O)N[C@@H]1C(=O)N2C(C(=O)O)=C(CSc3nnnn3C)CS[C@H]12)c1csc(N)n1
inactive: all assays above

CC(C)c1nc(N(C)S(C)(=O)=O)nc(-c2ccc(F)cc2)c1/C=C/C(O)CC(O)CC(=O)O (centres undefined)
active: [7] 26.6 µM
not listed: [8] | Aromatase (Homo sapiens)
inactive: all other assays above

CCN(CC)CCOC(=O)c1ccc(N)cc1Cl
not listed: [9]
inactive: all other assays above
